In the supplement of paper PMC10849652:
Targets with a hit are over-represented here; the source holds about 7,900 in all. About 0.6% of all pairs of compound and target were hits.

Tests used:
Assay in all cases: log2 fold change, soluble protein after heating vs DMSO (PISA); higher = thermal stabilisation; K562 cells, 10 uM, 30 min; active = over 0.2 and 3.5 SD of the protein, either way, in both replicates (recomputed)
[1] = compound: COC1=CC=C(C=C1)CN2C=CC3=C2C=C(C=C3)C(=O)NO
In short: (§1)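 K562 cells at 2×10^6 cells/mL were treated for 30 min with 10 μM compound, and aliquots were heated for 3 min over 48°C-58°C before pooling. Extraction used PBS with 0.5% NP-40 at 4°C, and soluble protein was the supernatant after 21,000xg for 90 min, measured by TMTpro 16plex LC-MS/MS with channel sums equalised. Thermal stability values, relative to control samples and from duplicates, are log2 fold changes.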

filanesib = compound: CON(C)C(=O)N1N=C(c2cc(F)ccc2F)S[C@@]1(CCCN)c1ccccc1 [filanesib]
In short: as §1

zotarolimus = compound: CO[C@H]1C[C@@H]2CC[C@@H](C)[C@@](O)(O2)C(=O)C(=O)N2CCCC[C@H]2C(=O)O[C@H]([C@H](C)C[C@@H]2CC[C@H](n3cnnn3)[C@H](OC)C2)CC(=O)[C@H](C)/C=C(\C)[C@@H](O)[C@@H](OC)C(=O)[C@H](C)C[C@H](C)/C=C/C=C/C=C/1C [zotarolimus]
In short: as §1

idasanutlin = compound: COc1cc(C(=O)O)ccc1NC(=O)[C@@H]1N[C@@H](CC(C)(C)C)[C@](C#N)(c2ccc(Cl)cc2F)[C@H]1c1cccc(Cl)c1F [idasanutlin]
In short: as §1

alisertib = compound: COc1cc(Nc2ncc3c(n2)-c2ccc(Cl)cc2C(c2c(F)cccc2OC)=NC3)ccc1C(=O)O [alisertib]
In short: as §1

[2] = compound: COc1cc2nc(-c3cc(F)ccc3O)nc(N[C@@H]3CNC[C@H]3C(C)(C)O)c2cc1OC
In short: as §1

gefitinib = compound: COc1cc2ncnc(Nc3ccc(F)c(Cl)c3)c2cc1OCCCN1CCOCC1 [gefitinib]
In short: as §1

[3] = compound: COc1cccc2cc(-c3nc([C@H]4CC[C@H](C(=O)O)CC4)n4ncnc(N)c34)[nH]c12
In short: as §1

lapatinib = compound: CS(=O)(=O)CCNCc1ccc(-c2ccc3ncnc(Nc4ccc(OCc5cccc(F)c5)c(Cl)c4)c3c2)o1 [lapatinib]
In short: as §1

pictilisib = compound: CS(=O)(=O)N1CCN(Cc2cc3nc(-c4cccc5[nH]ncc45)nc(N4CCOCC4)c3s2)CC1 [pictilisib]
In short: as §1

Measured: log2 fold change

HEATR5B (UniProt Q9P2D3)
inactive: [1] -0.006 | filanesib -0.005 | zotarolimus -0.071 | idasanutlin 0 | alisertib 0.006 | [2] 0.039 | gefitinib -0.045 | [3] 0.033 | lapatinib 0.018 | pictilisib -0.065

HDDC2 (UniProt Q7Z4H3)
UniProt Q7Z4H3, sequence (Q7Z4H3 whole entry, looked up): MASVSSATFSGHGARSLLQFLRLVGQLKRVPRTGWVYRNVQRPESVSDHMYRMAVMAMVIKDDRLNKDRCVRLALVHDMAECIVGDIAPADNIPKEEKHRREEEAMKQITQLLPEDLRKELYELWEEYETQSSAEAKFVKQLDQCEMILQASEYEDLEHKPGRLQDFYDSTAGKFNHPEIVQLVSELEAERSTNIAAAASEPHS
inactive: [1] -0.098 | filanesib -0.037 | zotarolimus 0.049 | idasanutlin -0.068 | alisertib 0.04 | [2] -0.05 | gefitinib -0.022 | [3] 0.068 | lapatinib 0.037 | pictilisib 0.064

GNG5 (UniProt P63218)
UniProt P63218, sequence (P63218 whole entry, looked up): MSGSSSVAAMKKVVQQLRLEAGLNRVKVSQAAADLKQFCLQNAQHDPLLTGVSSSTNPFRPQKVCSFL
inactive: [1] 0.082 | filanesib 0.086 | zotarolimus -0.016 | idasanutlin 0.065 | alisertib -0.146 | [2] -0.022 | gefitinib 0.224 | [3] 0.079 | lapatinib -0.006 | pictilisib -0.087

FIBP (UniProt O43427)
UniProt O43427, sequence (O43427 whole entry, looked up): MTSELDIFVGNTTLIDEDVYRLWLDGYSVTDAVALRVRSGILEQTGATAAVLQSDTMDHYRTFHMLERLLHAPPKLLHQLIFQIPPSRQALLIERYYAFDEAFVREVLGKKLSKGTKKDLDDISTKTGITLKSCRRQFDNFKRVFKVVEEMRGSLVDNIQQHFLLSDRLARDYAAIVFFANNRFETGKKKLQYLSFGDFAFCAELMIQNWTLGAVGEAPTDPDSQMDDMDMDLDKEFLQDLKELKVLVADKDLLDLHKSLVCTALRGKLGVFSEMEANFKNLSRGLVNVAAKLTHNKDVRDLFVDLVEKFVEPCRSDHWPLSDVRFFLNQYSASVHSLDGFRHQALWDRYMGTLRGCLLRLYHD
inactive: [1] 0.083 | filanesib -0.051 | zotarolimus -0.047 | idasanutlin 0.03 | alisertib 0.016 | [2] 0.042 | [3] -0.084 | lapatinib 0.008 | pictilisib 0.185

GALNT4 (UniProt Q8N4A0)
UniProt Q8N4A0, sequence (Q8N4A0 whole entry, looked up): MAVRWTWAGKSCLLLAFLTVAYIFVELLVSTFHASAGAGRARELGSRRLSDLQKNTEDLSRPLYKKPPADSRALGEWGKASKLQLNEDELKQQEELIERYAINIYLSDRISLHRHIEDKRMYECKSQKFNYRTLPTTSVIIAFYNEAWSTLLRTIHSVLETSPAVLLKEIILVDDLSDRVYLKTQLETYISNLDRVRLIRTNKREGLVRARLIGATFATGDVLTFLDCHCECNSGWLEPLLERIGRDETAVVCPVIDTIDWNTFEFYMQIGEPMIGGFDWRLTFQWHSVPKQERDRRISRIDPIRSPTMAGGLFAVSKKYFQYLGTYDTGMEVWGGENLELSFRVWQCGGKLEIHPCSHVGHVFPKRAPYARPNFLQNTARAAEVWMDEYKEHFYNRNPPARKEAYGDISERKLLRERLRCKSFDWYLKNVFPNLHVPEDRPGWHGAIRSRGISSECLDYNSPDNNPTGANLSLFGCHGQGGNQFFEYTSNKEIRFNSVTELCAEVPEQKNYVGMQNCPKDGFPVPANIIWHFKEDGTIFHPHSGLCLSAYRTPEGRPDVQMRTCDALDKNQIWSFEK
inactive: [1] -0.029 | filanesib 0.066 | zotarolimus -0.017 | idasanutlin -0.099 | alisertib -0.015 | [2] 0.011 | gefitinib 0.025 | [3] 0.025 | lapatinib -0.028 | pictilisib 0.172

GGT7 (UniProt Q9UJ14)
UniProt Q9UJ14, sequence (Q9UJ14 whole entry, looked up): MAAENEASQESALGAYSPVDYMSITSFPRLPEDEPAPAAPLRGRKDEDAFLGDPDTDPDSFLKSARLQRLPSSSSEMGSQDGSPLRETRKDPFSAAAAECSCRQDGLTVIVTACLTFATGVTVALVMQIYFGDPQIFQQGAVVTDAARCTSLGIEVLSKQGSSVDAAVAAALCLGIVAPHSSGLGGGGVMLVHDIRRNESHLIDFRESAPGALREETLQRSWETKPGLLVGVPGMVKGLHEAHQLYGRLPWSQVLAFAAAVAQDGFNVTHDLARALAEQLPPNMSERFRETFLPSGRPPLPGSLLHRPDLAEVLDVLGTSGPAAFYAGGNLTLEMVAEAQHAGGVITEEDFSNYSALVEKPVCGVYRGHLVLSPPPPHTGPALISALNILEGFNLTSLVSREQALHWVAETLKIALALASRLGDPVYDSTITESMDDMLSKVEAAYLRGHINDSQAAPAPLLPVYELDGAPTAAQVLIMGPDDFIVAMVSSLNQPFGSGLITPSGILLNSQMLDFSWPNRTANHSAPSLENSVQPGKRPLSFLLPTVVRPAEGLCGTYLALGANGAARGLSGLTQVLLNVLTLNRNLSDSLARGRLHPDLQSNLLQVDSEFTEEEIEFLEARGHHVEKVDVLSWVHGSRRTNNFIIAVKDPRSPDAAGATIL
inactive: [1] 0.044 | filanesib 0.081 | zotarolimus -0.03 | idasanutlin -0.039 | alisertib -0.07 | [2] -0.098 | gefitinib 0.055 | [3] 0.05 | lapatinib -0.062 | pictilisib 0.143

GLUL (UniProt P15104)
UniProt P15104, sequence (P15104 whole entry, looked up): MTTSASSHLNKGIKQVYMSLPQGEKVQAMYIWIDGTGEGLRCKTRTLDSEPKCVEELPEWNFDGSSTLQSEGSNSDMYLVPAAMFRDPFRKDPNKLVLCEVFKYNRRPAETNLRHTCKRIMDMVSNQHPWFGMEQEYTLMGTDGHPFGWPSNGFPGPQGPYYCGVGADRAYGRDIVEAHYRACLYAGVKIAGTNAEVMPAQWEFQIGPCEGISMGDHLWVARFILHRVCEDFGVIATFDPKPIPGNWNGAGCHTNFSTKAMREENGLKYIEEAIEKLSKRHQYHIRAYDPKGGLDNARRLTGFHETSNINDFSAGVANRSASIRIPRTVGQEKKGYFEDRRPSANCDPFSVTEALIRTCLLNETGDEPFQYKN
active: [3] -0.225
inactive: [1] 0.11 | filanesib 0.002 | zotarolimus -0.154 | idasanutlin 0.032 | alisertib -0.013 | [2] -0.061 | gefitinib 0.01 | lapatinib -0.032 | pictilisib -0.001

FANCD2 isoform 1 (UniProt Q9BXW9)
UniProt Q9BXW9, sequence (Q9BXW9 whole entry, looked up): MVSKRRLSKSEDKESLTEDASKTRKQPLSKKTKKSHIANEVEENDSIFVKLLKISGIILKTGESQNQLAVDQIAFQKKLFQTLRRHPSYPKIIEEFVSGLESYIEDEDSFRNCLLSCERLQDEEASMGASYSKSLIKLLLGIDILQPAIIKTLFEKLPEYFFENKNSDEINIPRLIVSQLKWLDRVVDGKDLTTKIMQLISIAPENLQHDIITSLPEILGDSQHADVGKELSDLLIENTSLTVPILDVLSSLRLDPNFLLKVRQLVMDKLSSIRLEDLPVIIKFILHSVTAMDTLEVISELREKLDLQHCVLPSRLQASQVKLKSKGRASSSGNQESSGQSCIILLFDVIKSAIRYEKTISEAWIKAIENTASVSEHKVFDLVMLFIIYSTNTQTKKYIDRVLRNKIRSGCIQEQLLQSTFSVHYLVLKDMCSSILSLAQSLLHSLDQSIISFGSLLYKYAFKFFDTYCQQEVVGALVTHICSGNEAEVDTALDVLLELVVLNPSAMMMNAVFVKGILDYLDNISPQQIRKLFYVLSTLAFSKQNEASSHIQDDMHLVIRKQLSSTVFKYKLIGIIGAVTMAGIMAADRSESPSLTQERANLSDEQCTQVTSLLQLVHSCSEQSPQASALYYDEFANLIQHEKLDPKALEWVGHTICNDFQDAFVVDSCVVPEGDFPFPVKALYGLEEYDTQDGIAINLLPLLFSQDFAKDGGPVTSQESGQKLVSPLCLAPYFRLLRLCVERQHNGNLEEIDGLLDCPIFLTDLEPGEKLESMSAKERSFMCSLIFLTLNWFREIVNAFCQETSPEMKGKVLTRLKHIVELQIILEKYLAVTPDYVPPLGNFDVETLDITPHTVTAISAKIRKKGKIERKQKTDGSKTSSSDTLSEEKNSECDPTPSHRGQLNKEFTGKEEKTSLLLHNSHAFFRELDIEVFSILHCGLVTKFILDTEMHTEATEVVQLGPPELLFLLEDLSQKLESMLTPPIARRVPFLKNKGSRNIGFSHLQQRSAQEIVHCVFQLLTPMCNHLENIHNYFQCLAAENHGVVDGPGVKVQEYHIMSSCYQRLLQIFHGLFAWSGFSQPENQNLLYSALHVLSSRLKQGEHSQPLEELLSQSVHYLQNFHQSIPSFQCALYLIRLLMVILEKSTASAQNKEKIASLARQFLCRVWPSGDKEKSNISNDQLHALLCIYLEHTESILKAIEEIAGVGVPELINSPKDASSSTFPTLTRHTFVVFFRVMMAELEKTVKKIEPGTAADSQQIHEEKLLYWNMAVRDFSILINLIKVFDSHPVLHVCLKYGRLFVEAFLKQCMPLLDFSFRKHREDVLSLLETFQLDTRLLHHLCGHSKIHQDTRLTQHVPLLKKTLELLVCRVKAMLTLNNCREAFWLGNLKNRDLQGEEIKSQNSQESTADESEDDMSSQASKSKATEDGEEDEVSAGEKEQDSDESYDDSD
inactive: [1] 0.054 | filanesib -0.078 | zotarolimus -0.007 | idasanutlin -0.062 | alisertib -0.037 | [2] 0.053 | gefitinib -0.033 | [3] 0.031 | lapatinib -0.025 | pictilisib 0.123

FYB1 isoform 3 (UniProt O15117)
inactive: [1] 0.001 | filanesib 0.06 | idasanutlin -0.106 | alisertib -0.035 | [2] 0.026 | gefitinib 0.103 | [3] 0.134 | lapatinib 0.068 | pictilisib 0.108

GID4 (UniProt Q8IVV7)
inactive: filanesib -0.089 | zotarolimus 0.013 | idasanutlin -0.023 | alisertib -0.074 | [2] 0.097 | gefitinib -0.067 | [3] 0.01 | lapatinib -0.14 | pictilisib 0.024

HS1BP3 (UniProt Q53T59)
UniProt Q53T59, sequence (Q53T59 whole entry, looked up): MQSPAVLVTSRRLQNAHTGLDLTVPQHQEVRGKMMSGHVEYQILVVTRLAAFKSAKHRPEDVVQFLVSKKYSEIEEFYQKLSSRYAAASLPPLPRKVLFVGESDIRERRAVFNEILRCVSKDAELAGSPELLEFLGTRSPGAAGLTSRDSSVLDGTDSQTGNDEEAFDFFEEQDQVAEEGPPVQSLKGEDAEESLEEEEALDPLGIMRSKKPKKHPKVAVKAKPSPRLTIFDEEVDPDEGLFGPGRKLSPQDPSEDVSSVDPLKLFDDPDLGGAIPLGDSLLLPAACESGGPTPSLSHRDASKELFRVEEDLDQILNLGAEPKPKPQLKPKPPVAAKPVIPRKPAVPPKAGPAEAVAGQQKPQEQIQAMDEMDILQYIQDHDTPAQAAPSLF
inactive: [1] 0.032 | filanesib -0.085 | zotarolimus 0.02 | idasanutlin 0.039 | [2] 0.087 | gefitinib -0.196 | lapatinib 0.118

FGG (UniProt P02679)
inactive: [2] -0.068 | lapatinib -0.001 | pictilisib -0.367

H3-3A (UniProt P84243)
inactive: filanesib -0.187 | zotarolimus 0.009 | alisertib 0.098 | [2] 0.179 | gefitinib 0.035 | [3] -0.062 | lapatinib -0.042

HSPA2 (UniProt P54652)
inactive: [1] -0.103 | filanesib 0.026 | idasanutlin 0.032 | alisertib -0.077 | gefitinib 0.005 | [3] 0.076

GPD1 (UniProt P21695)
inactive: filanesib -0.083 | zotarolimus 0.022 | idasanutlin -0.289 | alisertib 0.077 | [2] -0.051 | gefitinib 0.368 | [3] 0.111 | lapatinib 0.015 | pictilisib 0.203

GSTT1 (UniProt P30711)
UniProt P30711, sequence (P30711 whole entry, looked up): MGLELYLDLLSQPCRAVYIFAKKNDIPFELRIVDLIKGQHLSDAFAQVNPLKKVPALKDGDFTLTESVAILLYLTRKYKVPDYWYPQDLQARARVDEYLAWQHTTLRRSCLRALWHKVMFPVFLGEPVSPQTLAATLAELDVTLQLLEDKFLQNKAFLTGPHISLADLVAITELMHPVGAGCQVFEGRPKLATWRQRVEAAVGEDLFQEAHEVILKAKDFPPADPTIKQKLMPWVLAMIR
inactive: [1] 0.014 | zotarolimus 0.07 | idasanutlin 0 | alisertib -0.118 | [2] -0.015 | gefitinib 0.023 | [3] 0.029 | lapatinib 0.003 | pictilisib 0.027

GSK3B isoform 2 (UniProt P49841)
UniProt P49841, sequence (P49841 whole entry, looked up): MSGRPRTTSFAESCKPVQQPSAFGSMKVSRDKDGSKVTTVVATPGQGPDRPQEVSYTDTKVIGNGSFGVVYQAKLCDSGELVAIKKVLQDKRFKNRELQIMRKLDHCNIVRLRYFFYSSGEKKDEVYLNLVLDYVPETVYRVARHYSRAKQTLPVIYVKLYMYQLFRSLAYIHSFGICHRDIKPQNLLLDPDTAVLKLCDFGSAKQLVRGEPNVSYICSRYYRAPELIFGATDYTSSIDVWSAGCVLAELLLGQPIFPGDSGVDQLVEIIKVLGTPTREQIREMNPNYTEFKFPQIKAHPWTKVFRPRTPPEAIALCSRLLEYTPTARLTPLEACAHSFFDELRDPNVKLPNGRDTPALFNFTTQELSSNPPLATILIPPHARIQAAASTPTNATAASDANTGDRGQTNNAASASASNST
inactive: [1] 0.133 | filanesib -0.034 | zotarolimus 0.013 | idasanutlin -0.121 | [2] 0.056 | gefitinib -0.041 | [3] 0.022 | lapatinib -0.013 | pictilisib 0.014
